Each structure is given as a SMILES string. Unmarked numbers belong to inactive results. Inconclusive results are not listed. Active and inactive are the calls of the source. Unless noted, the call rests on the fitted dose curve; in most records, active means well fitted curve in the direction sought with a large enough effect in the repeat runs; inconclusive means weak or mixed curves; inactive means no such curve, though single readings can be large; an effect the other way counts as inactive or inconclusive.

Experiment [1] in a line: qHTS assay to identify small molecule agonists of the TGF-beta/Smad signaling pathway - cell viability counter screen (AID 1346829). Further: top concentration of the series differs between compounds; nearly all actives have a fitted effect of over 45% in size. Put shortly:
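Compound-treated SBE-bla HEK 293T cells (5 hr, 37 C) were assessed for viability with CellTiter-Glo in parallel with the reporter read.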
Background: qHTS replaces the single test concentration by a dilution series.

Experiment [2] in a line: qHTS assay to identify small molecule agonists of the TGF-beta/Smad signaling pathway (AID 1346859; active means well fitted activation curve with a large enough effect in the signal ratio in the repeat runs, not every such curve was filed as active; the % refers to the signal ratio; further: series mostly up to about 77 µM). Put shortly: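 SBE-bla HEK293T cells plated overnight, then compound exposure for 5 h at 37 C. Beta-lactamase reporter read with LiveBLAzer B/G FRET substrate after 2 h at room temperature, fluorescence at 405 nm excitation, 460/530 nm emission.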
Experiment [3] is described as follows: Human pregnane X receptor (PXR) small molecule agonists, qHTS cell viability counter screen (AID 1346977). Further: nearly all actives have a fitted effect of over 50% in size. Put shortly:
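PXR-Luc HepG2 cells (2,000/well, 5% charcoal-stripped FBS) preincubated 5 hr, then exposed to compounds 24 hr at 37 C. Viability read in the same wells by CellTiter-Fluor fluorescence, reagent added at 23 hr, 1 hr incubation.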

A short description of experiment [4]: Caspase-3/7 induction in HepG2 cells by small molecules, qHTS assay (AID 1346978). Further: nearly all actives have a fitted effect of over 15% in size. Put shortly:
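Wild-type HepG2 cells, 2,000/well, settled 5 hr at 37 C and 5% CO2, then compound-treated for 17 hr; caspase-3/7 activity read by luminescent Caspase-Glo 3/7 after 30 min at room temperature.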

Experiment [5] can be described thus: Caspase-3/7 induction in CHO-K1 cells by small molecules, qHTS cell viability counter screen (AID 1346979). Further: nearly all actives have a fitted effect of over 35% in size. Put shortly:
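Wild-type CHO-K1 cells (1,500/well) treated with compound after 5 h plating; after 16 h at 37C, viability read as CellTiter-Fluor fluorescence following 1 h reagent incubation, in the same wells as the caspase read.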

A short description of experiment [6]: Caspase-3/7 induction in CHO-K1 cells by small molecules, qHTS assay (AID 1346980). Further: nearly all actives have a fitted effect of over 15% in size. Put shortly: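 Wild-type CHO-K1 cells exposed to compounds for 17hr at 37 C, 5% CO2. Caspase-3/7 activity then measured by Caspase-Glo 3/7 luminescence after 30min at room temperature.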
Experiment [7] has as its target Nuclear receptor subfamily 1 group I member 2 (Homo sapiens) (UniProt O75469). The experiment can be described thus: Human pregnane X receptor (PXR) small molecule agonists, qHTS assay (AID 1346982). Further: nearly all actives have a fitted effect of over 35% in size. Put shortly: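 Stable HepG2 line reporting PXR-mediated CYP3A4 expression via luciferase. Treatment: 24 hr with compounds in DMSO at 37 C. Detection: ONE-Glo luminescence.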

Experiment [8] deals with Cytochrome P450 2D6 (Homo sapiens) (UniProt P10635). The experiment can be described thus: Cytochrome P450 Family 2 Subfamily D Member 6 (CYP2D6) small molecule antagonists: luciferase reporter qHTS assay (AID 1671196). Further: nearly all actives have a fitted effect of over 50% in size. Further: potency means the concentration at half of the fitted maximal effect. On activity change, negative = inhibition: series mostly up to about 120 µM. Put shortly: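 Chemicals tested for interference with CYP2D6 activity; proluciferin substrate, NADPH regeneration, 1 h at room temperature, luminescent detection.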
Cytochrome P450 2D6 (Homo sapiens), sequence (P10635 whole entry, looked up): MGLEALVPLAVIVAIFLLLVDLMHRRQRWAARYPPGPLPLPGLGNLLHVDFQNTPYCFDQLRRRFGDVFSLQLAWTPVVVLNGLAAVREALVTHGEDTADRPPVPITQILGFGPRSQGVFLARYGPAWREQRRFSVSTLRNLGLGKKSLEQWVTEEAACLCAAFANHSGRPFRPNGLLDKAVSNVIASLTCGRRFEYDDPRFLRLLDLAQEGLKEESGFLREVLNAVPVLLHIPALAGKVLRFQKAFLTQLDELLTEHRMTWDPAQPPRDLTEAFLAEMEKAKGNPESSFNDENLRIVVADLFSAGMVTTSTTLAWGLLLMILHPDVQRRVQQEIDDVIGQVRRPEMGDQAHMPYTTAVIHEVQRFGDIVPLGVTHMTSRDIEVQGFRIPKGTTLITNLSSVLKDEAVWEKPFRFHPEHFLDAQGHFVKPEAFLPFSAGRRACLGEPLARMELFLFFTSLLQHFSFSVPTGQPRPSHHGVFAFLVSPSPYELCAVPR
In general terms: A reporter such as luciferase makes a cellular process visible.

In experiment [9] the target is Cytochrome P450 2C19 (Homo sapiens) (UniProt P33261). The experiment can be described thus: Cytochrome P450 Family 2 Subfamily C Member 19 (CYP2C19) small molecule antagonists: luciferase reporter qHTS assay (AID 1671197). Further: nearly all actives have a fitted effect of over 65% in size. Further: potency means the concentration at half of the fitted maximal effect. On activity change, negative = inhibition: series mostly up to about 120 µM. Put shortly:
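P450-Glo CYP2C19 screening system; proluciferin substrate; DMSO compound stocks; 10 min RT preincubation; NADPH regeneration, 1 h at 37C; luciferin detection reagent, 20 min RT; luminescence as RLU.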

For experiment [10], the target named is Cytochrome P450 1A2 (Homo sapiens) (UniProt P05177). The experiment can be described thus: Cytochrome P450 Family 1 Subfamily A Member 2 (CYP1A2) small molecule antagonists: luciferase reporter qHTS assay (AID 1671199). Further: nearly all actives have a fitted effect of over 50% in size. Further: potency means the concentration at half of the fitted maximal effect. On activity change, negative = inhibition: series mostly up to about 120 µM. Put shortly: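 Read-out is luminescence from luciferin detection reagent (20 min) proportional to CYP1A2 activity; compounds in DMSO preincubated 10 min with enzyme and proluciferin substrate, then NADPH regeneration solution, 1 h, room temperature.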
Cytochrome P450 1A2 (Homo sapiens), sequence (P05177 whole entry, looked up): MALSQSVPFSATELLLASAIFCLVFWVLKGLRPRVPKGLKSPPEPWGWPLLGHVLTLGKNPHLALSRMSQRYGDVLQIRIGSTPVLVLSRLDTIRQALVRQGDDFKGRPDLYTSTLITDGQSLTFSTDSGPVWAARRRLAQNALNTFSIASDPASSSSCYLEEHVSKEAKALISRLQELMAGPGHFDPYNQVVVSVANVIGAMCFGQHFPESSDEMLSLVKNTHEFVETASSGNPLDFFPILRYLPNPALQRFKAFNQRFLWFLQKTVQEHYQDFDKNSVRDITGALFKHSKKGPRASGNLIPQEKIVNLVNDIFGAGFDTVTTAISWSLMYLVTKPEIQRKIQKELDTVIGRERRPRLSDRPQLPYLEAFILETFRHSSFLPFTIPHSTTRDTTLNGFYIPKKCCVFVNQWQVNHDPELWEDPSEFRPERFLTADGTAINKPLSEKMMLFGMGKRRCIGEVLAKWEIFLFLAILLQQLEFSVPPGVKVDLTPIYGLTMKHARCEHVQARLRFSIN

The target of experiment [11] is Voltage-gated inwardly rectifying potassium channel KCNH2 (Homo sapiens) (UniProt Q12809). The experiment can be described thus: Human Ether-a-go-go-Related Gene (hERG) channel small molecule antagonists: fluorescence cell-based qHTS assay (AID 1671200).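 Further: hERG-expressing U2OS cells given a thallium stimulus after FluxOR II dye loading; series mostly up to about 77 µM; nearly all actives have a fitted effect of over 50% in size.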 Put shortly: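 hERG-U2OS cells plated overnight at 37 C, loaded with FluxOR II dye 1 h at RT in dark; after 10 min, thallium stimulus added. Fluorescence (480/540 nm) read kinetically for 2 min at 1 s intervals.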
Voltage-gated inwardly rectifying potassium channel KCNH2 (Homo sapiens), sequence (Q12809 whole entry, looked up): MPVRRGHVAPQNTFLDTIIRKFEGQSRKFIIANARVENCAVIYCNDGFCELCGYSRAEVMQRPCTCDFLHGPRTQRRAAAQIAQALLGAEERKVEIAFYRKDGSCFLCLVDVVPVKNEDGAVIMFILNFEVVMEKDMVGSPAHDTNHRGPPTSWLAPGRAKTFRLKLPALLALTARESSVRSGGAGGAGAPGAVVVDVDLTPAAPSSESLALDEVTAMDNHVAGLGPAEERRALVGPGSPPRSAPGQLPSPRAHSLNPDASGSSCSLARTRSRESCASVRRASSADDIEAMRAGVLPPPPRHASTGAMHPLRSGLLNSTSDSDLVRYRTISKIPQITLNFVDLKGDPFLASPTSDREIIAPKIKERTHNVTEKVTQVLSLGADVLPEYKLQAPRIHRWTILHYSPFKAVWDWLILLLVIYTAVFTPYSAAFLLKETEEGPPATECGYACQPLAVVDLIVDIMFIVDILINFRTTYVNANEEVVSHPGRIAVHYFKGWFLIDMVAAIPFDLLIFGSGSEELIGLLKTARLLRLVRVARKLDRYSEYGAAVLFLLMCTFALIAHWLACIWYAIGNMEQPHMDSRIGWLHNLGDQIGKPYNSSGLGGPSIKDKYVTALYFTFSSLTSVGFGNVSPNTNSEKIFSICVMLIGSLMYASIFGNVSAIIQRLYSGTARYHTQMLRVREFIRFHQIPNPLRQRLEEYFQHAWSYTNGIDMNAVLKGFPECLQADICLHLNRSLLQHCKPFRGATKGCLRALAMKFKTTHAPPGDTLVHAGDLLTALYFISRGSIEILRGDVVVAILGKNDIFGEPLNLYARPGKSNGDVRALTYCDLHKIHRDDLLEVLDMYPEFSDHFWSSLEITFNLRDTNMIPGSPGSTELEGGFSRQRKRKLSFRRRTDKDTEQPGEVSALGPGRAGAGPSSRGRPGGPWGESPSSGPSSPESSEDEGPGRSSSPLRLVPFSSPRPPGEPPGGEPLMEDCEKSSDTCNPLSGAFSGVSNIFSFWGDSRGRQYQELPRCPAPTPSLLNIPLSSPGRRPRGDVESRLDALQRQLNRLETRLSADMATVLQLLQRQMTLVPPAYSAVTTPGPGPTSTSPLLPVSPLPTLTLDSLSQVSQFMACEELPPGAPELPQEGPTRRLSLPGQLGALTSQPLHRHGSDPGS
(The hERG channel carries a current that helps repolarise heart muscle cells.)

For experiment [12], the target named is Cytochrome P450 3A4 (Homo sapiens) (UniProt P08684). The experiment can be described thus: Cytochrome P450 Family 3 Subfamily A Member 4 (CYP3A4) small molecule antagonists: luciferase reporter qHTS assay (AID 1671201). Further: nearly all actives have a fitted effect of over 50% in size. Further: potency means the concentration at half of the fitted maximal effect. On activity change, negative = inhibition: series mostly up to about 120 µM. Put shortly:
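P450-Glo CYP3A4 luminescent assay: compounds preincubated 10 min at room temperature with enzyme and proluciferin substrate, NADPH regeneration added, 1 h room-temperature reaction, stopped with luciferin detection reagent; luminescence read after 20 min. Ketoconazole positive control.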

Experiment [13] is described as follows: Caspase-3/7 induction in HepG2 cells by small molecules, qHTS cell viability counter screen (AID 1346981). Further: series mostly up to about 92 µM; nearly all actives have a fitted effect of over 30% in size. Put shortly: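 Treatment of HepG2 cells with DMSO-delivered compounds ran 16 hr at 37 C following a 5-hr pre-incubation of 2,000 cells/well. CellTiter-Fluor fluorescence, read after 1 hr, served as the viability measure in a qHTS format.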
Experiment [14] concerns the target Cytochrome P450 2C9 (Homo sapiens) (UniProt P11712). The experiment can be described thus: Cytochrome P450 Family 2 Subfamily C Member 9 (CYP2C9) small molecule antagonists: luciferase reporter qHTS assay (AID 1671198). Further: nearly all actives have a fitted effect of over 50% in size. Further: potency means the concentration at half of the fitted maximal effect. On activity change, negative = inhibition: series mostly up to about 120 µM. Put shortly:
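P450-Glo proluciferin substrate with CYP2C9 enzyme; 10 min RT preincubation, then NADPH regeneration 1 h at 37C; luciferin detection reagent 20 min RT, luminescence in relative luminescence units.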

Experiment [15] has as its target Nuclear receptor subfamily 1 group I member 2 (Rattus norvegicus) (UniProt Q9R1A7). The experiment can be described thus: Rat pregnane X receptor (rPXR) activation by small molecules, qHTS assay (AID 1346983). Further: nearly all actives have a fitted effect of over 20% in size. The settings on record: rPXR luciferase reporter cells, One-Glo luminescence, 24 h; hits give high values. Put shortly: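 Cell-based rPXR activation assay: rPXR cells, 2,000 per well, rested 5hr at 37 C, then exposed to compounds in DMSO for 24 hr at 37 C. Luciferase activity read by One-Glo luminescence after 30 min at room temperature.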

In experiment [16] the target is Nuclear receptor subfamily 1 group I member 2 (Homo sapiens) (UniProt O75469). The experiment can be described thus: CYP3A4 induction through human pregnane X receptor (PXR) by small molecules, qHTS assay (AID 1346984). Further: nearly all actives have a fitted effect of over 40% in size. Put shortly: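 After 24 h at 37C with compound, DPX-2 cells (HepG2, co-transfected PXR response element and CYP3A4 promoter-luciferase) got 3uM final P450-Glo Luciferin-IPA for 3 h; One-Glo luminescence followed.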
Nuclear receptor subfamily 1 group I member 2 (Homo sapiens), sequence (O75469 whole entry, looked up): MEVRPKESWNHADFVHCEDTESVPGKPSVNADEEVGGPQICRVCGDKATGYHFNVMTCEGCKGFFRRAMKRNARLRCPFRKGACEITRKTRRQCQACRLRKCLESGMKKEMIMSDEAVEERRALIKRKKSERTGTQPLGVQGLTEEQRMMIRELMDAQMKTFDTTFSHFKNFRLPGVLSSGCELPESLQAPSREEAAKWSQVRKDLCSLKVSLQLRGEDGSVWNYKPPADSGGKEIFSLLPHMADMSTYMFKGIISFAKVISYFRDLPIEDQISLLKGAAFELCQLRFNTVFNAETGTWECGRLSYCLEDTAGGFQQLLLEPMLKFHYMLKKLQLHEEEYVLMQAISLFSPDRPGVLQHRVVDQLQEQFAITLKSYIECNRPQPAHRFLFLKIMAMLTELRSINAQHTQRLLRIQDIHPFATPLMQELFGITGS

For experiment [17] the target is unchanged. The experiment can be described thus: Human pregnane X receptor (PXR) activation by small molecules, qHTS assay (AID 1346985). Further: nearly all actives have a fitted effect of over 40% in size. Put shortly:
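DPX-2 cells (HepG2 co-transfected with a PXR response element and a CYP3A4-promoter luciferase construct) were seeded at 2,000 per well, rested 5 hr at 37C, then exposed to DMSO-dissolved compounds for 24 hr. Activation was read as luciferase luminescence.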
On the % scale 0 is the no-effect control and ±100 the full control effect.

Cytochrome P450 3A4 (Homo sapiens), sequence (P08684 whole entry, looked up): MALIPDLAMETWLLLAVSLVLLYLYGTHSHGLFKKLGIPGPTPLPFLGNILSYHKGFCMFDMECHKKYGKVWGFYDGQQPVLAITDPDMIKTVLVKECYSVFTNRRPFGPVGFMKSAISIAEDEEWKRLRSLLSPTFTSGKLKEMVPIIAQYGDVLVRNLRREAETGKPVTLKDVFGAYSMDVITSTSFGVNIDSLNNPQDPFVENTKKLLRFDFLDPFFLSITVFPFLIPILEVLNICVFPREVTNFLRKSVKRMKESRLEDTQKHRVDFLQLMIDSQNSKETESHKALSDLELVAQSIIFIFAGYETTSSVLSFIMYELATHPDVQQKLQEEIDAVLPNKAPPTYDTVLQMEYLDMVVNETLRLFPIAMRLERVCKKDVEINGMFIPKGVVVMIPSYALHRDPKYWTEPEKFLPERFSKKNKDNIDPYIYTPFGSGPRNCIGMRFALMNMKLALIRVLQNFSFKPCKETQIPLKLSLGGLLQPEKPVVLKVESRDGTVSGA
Cytochrome P450 2C19 (Homo sapiens), sequence (P33261 whole entry, looked up): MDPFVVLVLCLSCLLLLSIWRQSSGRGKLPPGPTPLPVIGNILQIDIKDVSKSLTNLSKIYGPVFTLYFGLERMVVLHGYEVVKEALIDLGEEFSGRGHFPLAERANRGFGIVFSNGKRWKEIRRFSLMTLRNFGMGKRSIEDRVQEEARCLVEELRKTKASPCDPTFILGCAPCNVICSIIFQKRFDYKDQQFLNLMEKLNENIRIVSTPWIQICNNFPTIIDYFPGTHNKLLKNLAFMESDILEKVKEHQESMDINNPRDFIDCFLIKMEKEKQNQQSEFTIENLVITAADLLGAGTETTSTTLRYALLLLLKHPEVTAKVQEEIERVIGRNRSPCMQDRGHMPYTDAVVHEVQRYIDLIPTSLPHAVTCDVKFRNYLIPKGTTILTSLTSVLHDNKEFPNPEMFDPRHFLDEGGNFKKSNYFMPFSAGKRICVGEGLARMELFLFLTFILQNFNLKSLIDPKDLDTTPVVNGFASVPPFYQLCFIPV
Cytochrome P450 2C9 (Homo sapiens), sequence (P11712 whole entry, looked up): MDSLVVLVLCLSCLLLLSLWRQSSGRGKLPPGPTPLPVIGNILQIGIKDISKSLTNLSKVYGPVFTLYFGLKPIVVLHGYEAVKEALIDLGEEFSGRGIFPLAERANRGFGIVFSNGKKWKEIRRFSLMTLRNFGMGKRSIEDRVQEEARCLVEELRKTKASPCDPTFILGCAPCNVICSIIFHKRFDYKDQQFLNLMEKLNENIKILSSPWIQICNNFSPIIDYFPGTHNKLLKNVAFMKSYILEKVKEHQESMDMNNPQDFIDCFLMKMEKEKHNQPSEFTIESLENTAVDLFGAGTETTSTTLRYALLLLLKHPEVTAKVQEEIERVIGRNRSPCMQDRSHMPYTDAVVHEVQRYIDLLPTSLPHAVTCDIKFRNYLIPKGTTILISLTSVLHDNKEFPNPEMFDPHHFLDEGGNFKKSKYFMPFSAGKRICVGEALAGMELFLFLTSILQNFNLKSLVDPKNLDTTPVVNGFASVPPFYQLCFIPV
Nuclear receptor subfamily 1 group I member 2 (Rattus norvegicus), sequence (Q9R1A7 whole entry, looked up): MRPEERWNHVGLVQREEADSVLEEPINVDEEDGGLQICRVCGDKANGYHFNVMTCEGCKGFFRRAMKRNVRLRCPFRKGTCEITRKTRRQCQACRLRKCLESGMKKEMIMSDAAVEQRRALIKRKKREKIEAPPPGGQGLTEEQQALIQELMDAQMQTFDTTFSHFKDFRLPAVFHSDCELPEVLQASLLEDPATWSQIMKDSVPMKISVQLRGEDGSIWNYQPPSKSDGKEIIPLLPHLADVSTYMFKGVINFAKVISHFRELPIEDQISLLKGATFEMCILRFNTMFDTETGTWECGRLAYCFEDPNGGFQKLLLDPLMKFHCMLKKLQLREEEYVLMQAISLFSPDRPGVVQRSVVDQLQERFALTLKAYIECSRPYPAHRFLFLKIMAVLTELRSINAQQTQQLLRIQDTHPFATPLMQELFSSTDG

As to `CC/C(C)=N\O[Si](C)(O/N=C(\C)CC)O/N=C(\C)CC`, the molecule was classed as inactive in experiment [1], in [2], in experiment [3], in [4] and in [6]. Also, the Potency entry in experiment [5], in experiment [7] and in experiment [11] was “inactive” in each case. For the same molecule, the Potency is 32.1 µM (active) in [8], 22.8 µM (active) in [9], 40.5 µM (active) in [10] and 12.8 µM (active) in experiment [12].

For `O=C=NCC1CCCC(CN=C=O)C1` (stereo not given), the outcome in experiment [1], in experiment [2], in [3], in experiment [4], in [6] and in [13] was inactive. In addition, the Potency entry in experiment [5], in experiment [10] and in experiment [11] was “inactive” throughout. Also, the Potency in experiment [8] is 31.7 µM (active); in experiment [9], 71 µM (active); in experiment [14] it was 10 µM (active); in experiment [12], 2.83 µM (active).

`O=S(=O)(O)c1ccc2c(N=Nc3ccc(S(=O)(=O)O)c4ccccc34)c(O)c(S(=O)(=O)O)cc2c1`: in experiment [1], the activity change, negative = cytotoxicity is 12.6% [at 6.97 µM]. Also, the activation is 0.897% [at 6.97 µM] in [2] and 1.28% [at 8.39 µM] in [7]. Besides, in experiment [4], the caspase activation is -0.326% [at 8.39 µM]. Moreover, the caspase-3/7 activation in experiment [6] was -0.308% [at 8.39 µM]. Besides, the max activation in experiment [15] is -9.86%. Further, the Potency entry in experiment [16] and in experiment [17] was “inactive” each time. Also, the activity change, negative = inhibition in experiment [8] is -11.1% [at 10.5 µM]; in experiment [9] it was -14.2% [at 10.5 µM]; in experiment [14], -3.9% [at 10.5 µM]; in [10], -17.3% [at 10.5 µM]; in experiment [11] it was 1.92% [at 6.97 µM]; in [12] it was 1.51% [at 10.5 µM].

Regarding `CCc1occc(=O)c1O`, the outcome in [1], in [2], in experiment [3], in experiment [4], in experiment [6] and in [13] was inactive. Besides, the Potency result in experiment [5], in experiment [7], in experiment [14], in experiment [10] and in experiment [12] was “inactive” throughout.

On to `CC(=O)O[C@H]1C[C@@H]2CC[C@@]1(C)C2(C)C`, for which the outcome in experiment [1], in experiment [2], in experiment [3], in [4] and in experiment [13] was inactive. For the same molecule, the Potency result in experiment [5], in [7], in experiment [8], in experiment [9], in experiment [14] and in experiment [11] was “inactive” each time. Moreover, in experiment [12], the Potency entry was “inactive”.

Regarding `CCOCCOCC`, the call in [1], in [2], in [4], in experiment [6] and in experiment [13] was inactive. Also, the Potency entry in experiment [7], in experiment [8], in experiment [9], in [14], in experiment [11] and in experiment [12] was “inactive” in each case.

With `CC(C)(CO)C(O)C(=O)NCCCO` (stereo not given), the molecule was called inactive in [1], in [2], in experiment [3], in experiment [4], in experiment [6] and in experiment [13]. Besides, the Potency result in [7], in experiment [9], in experiment [14], in experiment [11] and in experiment [12] was “inactive” throughout.

On to `C=C(C)[C@@H]1CC=C(C)C(=O)C1`, for which the result in experiment [1], in experiment [3], in experiment [4], in [6] and in [13] was inactive. Further, the Potency result in [5], in experiment [7], in [8], in experiment [9], in [14] and in experiment [12] was “inactive” throughout.

Values taken from PubChem BioAssay (Tox21).
